This is part of a sample that, as a whole, favours compounds with a hit. Of some 79,000 tested, about 15% had one in any assay. A number with no mark means an inactive call. Active and inactive are the calls of the source. Rule as the data show it: active = growth inhibition above about 70%; inactive = the rest. Residues, ends and D or L forms follow the SMILES beside them. *: point of attachment. Fmoc = O=C(OCC1c2ccccc2-c2ccccc21)*; Boc = CC(C)(C)OC(=O)*
Experiment: NCI Yeast Anticancer Drug Screen. Data for the bub3 strain (AID 167)
Details: S. cerevisiae bub3 mutant strain, at 3.7 µM, stronger effect = higher value
Method in brief: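 Screening used yeast with an engineered genetic alteration affecting cell cycle control. Compound-exposed cultures were compared with vehicle cultures, and reduced growth was taken as inhibition.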

Compound | growth inhibition
CC(C)C(=O)CC(Sc1ccc(N)cc1)c1ccccc1 (stereo not given) | 89% (active)
CC(C)OP(=O)(OC(C)C)/C(Cl)=N/Nc1ccc([N+](=O)[O-])cc1 | 3%
O=[N+]([O-])c1cc(Cl)ccc1S(=O)(=O)c1ccc(Cl)cc1[N+](=O)[O-] | 7%
CCCCCCNCCCNc1c2cc(OC)ccc2nc2cccc([N+](=O)[O-])c12 | -13%
N#CCC(=O)N/N=C(\c1ccccc1)C(c1ccccc1)C1(O)C(=O)Nc2c(Cl)ccc(Cl)c21 (stereo not given) | 5%
CN(C)CCNCCCNc1c2ccccc2nc2cccc([N+](=O)[O-])c12 | -11%
CCC[CH2][Ge]([CH2]CCC)([CH2]CCC)[O]C(=O)C(O)c1ccccc1 (stereo not given) | -4%
COc1ccc(-c2cc(-c3cc(C)cc(Cl)c3O)nc3[nH]c(=S)[nH]c(=S)c23)cc1 | 4%
O=[N+]([O-])c1ccc(/C=C\c2ccc3c(c2)OCO3)c([N+](=O)[O-])c1 | -7%
O=C1c2ccccc2N2OC3(N4CCCC4)CCCCC3C12c1ccccc1 (stereo not given) | -13%
CC(C)OC(=O)NNc1cc(Cl)ccc1Cl | -1%
Cc1oc2ccccc2c(=O)c1Cn1nnc2ccccc21 | -2%
CC1(C)OC(=O)C(=Cc2ccc([N+](=O)[O-])s2)C(=O)O1 | -13%
CCN(CC)CCCNc1ccc([N+](=O)[O-])c2nc3ccc(OC)cc3c(NCCCN(CC)CC)c12 | -7%
COc1cccc(/C=C2\S/C(=N/Nc3nc(-c4ccc([N+](=O)[O-])cc4)cs3)NC2=O)c1O | 33%
OC(Cc1cccc2ccccc12)CN1CCC(c2ccccc2)CC1 (stereo not given) | 41%
C1=CCN([B-](c2ccccc2)[C+]2CCCCC2)C=C1 | -1%
O=[N+]([O-])c1cc[n+]([O-])c(Cl)c1 | -16%

Compound | growth inhibition
CCCNC(=O)OCc1c(COC(=O)NCCC)c(-c2ccc(Cl)c(Cl)c2)n2c1CCC2 | -47%
CC1(C)CC(=O)C(C(=O)Nc2cccs2)=C(O)C1 | 23%
O=C(NO)c1coc2ccccc2c1=O | -5%
COc1ccc(C(C)c2cc3c(cc2OCC(C)=O)OCO3)cc1 (stereo not given) | 8%
O=S(=O)(c1ccccc1)N1CN2CN(C1)CN(S(=O)(=O)c1ccccc1)C2 | -16%
CC1=NN(C(=O)c2ccccc2O)C(=O)/C1=C/c1ccco1 | 52%
O=C1C=C(Br)C(=O)c2ccccc21 | 44%
C[N+](C)([O-])CCCNc1c2ccccc2nc2cccc([N+](=O)[O-])c12 | -14%
Cc1cccc2c(NCCCN(C)C)c3c([N+](=O)[O-])ccc(C)c3nc12 | -6%
OC1(c2ccccc2)C2CC=CC2C1(c1ccccc1)c1ccccc1 (stereo not given) | 2%
C[n+]1c(-c2ccc(/C=N/NC(=O)c3ccc(C(=O)N/N=C/c4ccc(-c5cn6ccccc6[n+]5C)cc4)cc3)cc2)cn2ccccc21 | 2%
CCN(CC)CCC(=O)Nc1ccc2sc3ccccc3c(=O)c2n1 | 4%
O=[N+]([O-])c1ccc2nc(=S)[nH]n2c1 | -8%
O=C(c1ccccc1)[C@H]1Nc2ccc(Cl)cc2[C@H]2OCCC[C@@H]12 | -7%
COc1cc([N+](=O)[O-])c2ncccc2c1Br | -14%
O=S(=O)(c1cccc(C(F)(F)F)c1)N1c2ccccc2-n2cccc2C1c1cccnc1 (stereo not given) | 1%
CC(C)(C)OC(=O)NCCCCC(NC(=O)C(Cc1c[nH]c2ccccc12)NC(=O)OCC1c2ccccc2-c2ccccc21)C(=O)O (stereo not given) (Fmoc-Trp-Lys(Boc)-OH; configuration not given here) | -1%

Same assay, conditions: S. cerevisiae bub3 mutant strain, at 5.0 µM (retest, dose inferred, filed as 0.5), stronger effect = higher value

Compound | growth inhibition
CC(C)C(=O)CC(Sc1ccc(N)cc1)c1ccccc1 (stereo not given) | 89% (active)
CC(C)OP(=O)(OC(C)C)/C(Cl)=N/Nc1ccc([N+](=O)[O-])cc1 | 29%
O=[N+]([O-])c1cc(Cl)ccc1S(=O)(=O)c1ccc(Cl)cc1[N+](=O)[O-] | 73% (active)
CCCCCCNCCCNc1c2cc(OC)ccc2nc2cccc([N+](=O)[O-])c12 | -3%
N#CCC(=O)N/N=C(\c1ccccc1)C(c1ccccc1)C1(O)C(=O)Nc2c(Cl)ccc(Cl)c21 (stereo not given) | 8%
CN(C)CCNCCCNc1c2ccccc2nc2cccc([N+](=O)[O-])c12 | -12%
CCC[CH2][Ge]([CH2]CCC)([CH2]CCC)[O]C(=O)C(O)c1ccccc1 (stereo not given) | 27%
COc1ccc(-c2cc(-c3cc(C)cc(Cl)c3O)nc3[nH]c(=S)[nH]c(=S)c23)cc1 | -20%
O=[N+]([O-])c1ccc(/C=C\c2ccc3c(c2)OCO3)c([N+](=O)[O-])c1 | 2%
O=C1c2ccccc2N2OC3(N4CCCC4)CCCCC3C12c1ccccc1 (stereo not given) | -6%
CC(C)OC(=O)NNc1cc(Cl)ccc1Cl | 32%
Cc1oc2ccccc2c(=O)c1Cn1nnc2ccccc21 | 3%
CC1(C)OC(=O)C(=Cc2ccc([N+](=O)[O-])s2)C(=O)O1 | 48%
CCN(CC)CCCNc1ccc([N+](=O)[O-])c2nc3ccc(OC)cc3c(NCCCN(CC)CC)c12 | 14%
COc1cccc(/C=C2\S/C(=N/Nc3nc(-c4ccc([N+](=O)[O-])cc4)cs3)NC2=O)c1O | 82% (active)
OC(Cc1cccc2ccccc12)CN1CCC(c2ccccc2)CC1 (stereo not given) | 64%
C1=CCN([B-](c2ccccc2)[C+]2CCCCC2)C=C1 | 1%
O=[N+]([O-])c1cc[n+]([O-])c(Cl)c1 | 5%

Compound | growth inhibition
CCCNC(=O)OCc1c(COC(=O)NCCC)c(-c2ccc(Cl)c(Cl)c2)n2c1CCC2 | 60%
CC1(C)CC(=O)C(C(=O)Nc2cccs2)=C(O)C1 | 16%
O=C(NO)c1coc2ccccc2c1=O | 13%
COc1ccc(C(C)c2cc3c(cc2OCC(C)=O)OCO3)cc1 (stereo not given) | 5%
O=S(=O)(c1ccccc1)N1CN2CN(C1)CN(S(=O)(=O)c1ccccc1)C2 | 25%
CC1=NN(C(=O)c2ccccc2O)C(=O)/C1=C/c1ccco1 | 43%
O=C1C=C(Br)C(=O)c2ccccc21 | 86% (active)
C[N+](C)([O-])CCCNc1c2ccccc2nc2cccc([N+](=O)[O-])c12 | 6%
Cc1cccc2c(NCCCN(C)C)c3c([N+](=O)[O-])ccc(C)c3nc12 | -24%
OC1(c2ccccc2)C2CC=CC2C1(c1ccccc1)c1ccccc1 (stereo not given) | -3%
C[n+]1c(-c2ccc(/C=N/NC(=O)c3ccc(C(=O)N/N=C/c4ccc(-c5cn6ccccc6[n+]5C)cc4)cc3)cc2)cn2ccccc21 | -1%
CCN(CC)CCC(=O)Nc1ccc2sc3ccccc3c(=O)c2n1 | -20%
O=[N+]([O-])c1ccc2nc(=S)[nH]n2c1 | -71%
O=C(c1ccccc1)[C@H]1Nc2ccc(Cl)cc2[C@H]2OCCC[C@@H]12 | 12%
COc1cc([N+](=O)[O-])c2ncccc2c1Br | -4%
O=S(=O)(c1cccc(C(F)(F)F)c1)N1c2ccccc2-n2cccc2C1c1cccnc1 (stereo not given) | 25%
CC(C)(C)OC(=O)NCCCCC(NC(=O)C(Cc1c[nH]c2ccccc12)NC(=O)OCC1c2ccccc2-c2ccccc21)C(=O)O (stereo not given) (Fmoc-Trp-Lys(Boc)-OH; configuration not given here) | -19%

Reference: PubChem BioAssay (NCI)
